Screening results as filed in PubChem BioAssay.
A selection: hits, their analogues and other compounds. The true share with any hit is near 5.7%.
DAX1 inh-1: inhibitors of DAX1 repression of SF-1 activated StAR promoter; 370,000 tested, 1.1% active; inhibition, % at 6.8 µM; HEK293T StAR-luciferase reporter, SF-1/DAX-1 repression relief; AID 652010;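 active = inhibition above the mean over all tested compounds plus 3 SD, cut at about 3.6% in these data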;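 also: higher inhibition means more luminescence from relief of DAX-1 repression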
AHR activator: activators of human aryl hydrocarbon receptor; activation, % at 5 µM; 320,000 tested, 2.5% active; P35869; AHR-responsive luciferase reporter cells, luminescence; in the data active = activation above about 47%
hcDAF12 agonist: activators of H. contortus DAF-12 nuclear receptor | 370,000 tested, 1.4% active | activation, % at 6.8 µM | HEK293 hcDAF-12 lit1-tk-luc reporter, luminescence; 0% DMSO, 100% Δ7-dafachronic acid;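 active = activation above the mean of all tested compounds plus 3 SD, cut at about 5.5% in these data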
hgDAF-12 ag: hgDAF-12 agonism, primary luciferase screen; HEK293 GAL4-hgDAF12 UAS-luciferase reporter, agonist luminescence; normalized to butyrate control; activation, % at 6.8 µM; 370,000 tested, 1.8% active; AID 687014;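 active = activation above a cutoff set at the mean of all screened compounds plus 3 SD, cut at about 10% in these data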
DAX1 inh-2: inhibits human nuclear receptor DAX1 | AID 504766 | HEK293 Gal4-DAX1 luciferase reporter, luminescence | P51843 | 340,000 tested, 0.99% active | inhibition, % at 6.75 µM;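 active = inhibition above the mean over all tested compounds plus 3 SD, cut at about 4.2% in these data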;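 also: inhibition shows as a rise in luminescence from relieved DAX1 repression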
Target sequence (P51843 207-470 limits assumed): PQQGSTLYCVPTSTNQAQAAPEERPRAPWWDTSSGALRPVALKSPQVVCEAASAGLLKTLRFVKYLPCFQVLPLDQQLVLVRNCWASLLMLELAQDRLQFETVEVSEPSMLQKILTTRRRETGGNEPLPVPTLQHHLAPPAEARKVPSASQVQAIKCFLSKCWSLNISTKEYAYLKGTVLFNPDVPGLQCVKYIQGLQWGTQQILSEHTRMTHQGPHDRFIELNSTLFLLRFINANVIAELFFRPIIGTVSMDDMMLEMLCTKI
ssDAF-12 act: S. stercoralis DAF-12 activation, primary screen; HEK293 ssDAF-12/GRIP1 lit1-tk-luc reporter, luminescence; % of 3 µM dafachronic acid response; activation, % at 6.8 µM; 370,000 tested, 1% active; AID 652126;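 active = activation above the mean over all tested compounds plus 3 SD, cut at about 0.9% in these data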
AHR act cf: confirmation of human aryl hydrocarbon receptor activators | shares compounds with AHR activator | human cells, AHR-responsive luciferase reporter, luminescence | activation, % at 9 µM | 2,300 tested, 87% active; in the data active = activation above about 49%;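 also: HepG2 hepatoma cells carrying a DRE-driven firefly luciferase reporter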
PXR counter: activates human PXR in AHR activator counter-screen; AID 434939; 2,300 tested, 88% active; cell-based PXR reporter, luciferase luminescence; shares compounds with AHR activator; activation, % at 11.6 µM; in the data active = activation above about 11%;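 also: human hepatoma DPX-2 cells expressing full-length human PXR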
Target sequence (O75469 whole entry, looked up): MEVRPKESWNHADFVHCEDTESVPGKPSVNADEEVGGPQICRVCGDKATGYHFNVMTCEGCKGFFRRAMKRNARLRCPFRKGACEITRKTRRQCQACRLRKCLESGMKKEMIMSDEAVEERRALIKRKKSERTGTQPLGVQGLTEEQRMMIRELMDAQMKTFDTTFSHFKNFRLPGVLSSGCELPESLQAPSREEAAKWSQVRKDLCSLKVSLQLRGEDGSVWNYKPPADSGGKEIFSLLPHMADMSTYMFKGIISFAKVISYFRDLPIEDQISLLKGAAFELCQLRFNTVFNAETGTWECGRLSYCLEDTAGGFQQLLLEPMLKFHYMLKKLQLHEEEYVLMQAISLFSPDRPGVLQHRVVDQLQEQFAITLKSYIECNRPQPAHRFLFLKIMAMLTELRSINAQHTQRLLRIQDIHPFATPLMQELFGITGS
Hits are given with their value.

What do the screens show for `N#Cc1nccnc1N1CCN(C(=O)Nc2ccccc2)CC1`?
DAX1 inh-1: inactive; AHR activator: inactive; hcDAF12 agonist: inactive; hgDAF-12 ag: inactive; DAX1 inh-2: inactive; ssDAF-12 act: inactive

What do the screens show for `Cn1cc(/C=C2\SC(=S)N(N3CCOCC3)C2=O)c2ccccc21`?
DAX1 inh-1: inactive; AHR activator: 107.5; hcDAF12 agonist: inactive; hgDAF-12 ag: inactive; DAX1 inh-2: inactive; ssDAF-12 act: inactive; AHR act cf: inactive; PXR counter: inactive

How did Fc1ccccc1NC(=S)N1CCC(c2ccccc2)C1 (stereo unspecified) do in these assays?
DAX1 inh-1: inactive; AHR activator: inactive; hcDAF12 agonist: inactive; hgDAF-12 ag: inactive; DAX1 inh-2: inactive; ssDAF-12 act: inactive

How did FC(F)(F)c1cnc(N/N=C/c2ccncc2)c(Cl)c1 do in these assays?
DAX1 inh-1: inactive; AHR activator: 92.8; hcDAF12 agonist: inactive; hgDAF-12 ag: inactive; DAX1 inh-2: inactive; ssDAF-12 act: inactive; AHR act cf: 75.5; PXR counter: 18.4

How did O=C(CSc1nc2cc(Cl)ccc2s1)NCc1ccc2c(c1)OCO2 do in these assays?
DAX1 inh-1: inactive; AHR activator: 108; hcDAF12 agonist: inactive; hgDAF-12 ag: inactive; DAX1 inh-2: inactive; ssDAF-12 act: inactive; AHR act cf: 82; PXR counter: 34

What do the screens show for `CC(C)C(=O)N/N=C/c1ccc(OCc2ccccc2)cc1`?
DAX1 inh-1: inactive; AHR activator: inactive; hcDAF12 agonist: inactive; hgDAF-12 ag: inactive; DAX1 inh-2: inactive; ssDAF-12 act: inactive

What do the screens show for `Cc1nn(CC(=O)c2ccc3c(c2)OCCO3)c(=O)c(C#N)c1C`?
DAX1 inh-1: inactive; AHR activator: 88; hcDAF12 agonist: inactive; hgDAF-12 ag: inactive; DAX1 inh-2: inactive; ssDAF-12 act: inactive; AHR act cf: 91; PXR counter: 18

How did O=C(NCc1ccc(C(=O)N2CCOCC2)cc1)c1cccc(Br)c1 do in these assays?
DAX1 inh-1: inactive; hcDAF12 agonist: inactive; hgDAF-12 ag: inactive; ssDAF-12 act: inactive

What do the screens show for `COc1ccccc1NC(=O)c1ccc(SCC(=O)NCc2ccccc2Cl)c([N+](=O)[O-])c1`?
DAX1 inh-1: inactive; AHR activator: 99.4; hcDAF12 agonist: inactive; hgDAF-12 ag: inactive; DAX1 inh-2: inactive; ssDAF-12 act: inactive; AHR act cf: 120.3; PXR counter: 135.5

Results for CSC(=NC#N)N1CCN(c2cccc(Cl)c2)CC1 ?
DAX1 inh-1: inactive; AHR activator: 115; hcDAF12 agonist: inactive; hgDAF-12 ag: inactive; DAX1 inh-2: inactive; ssDAF-12 act: inactive; AHR act cf: inactive; PXR counter: 41

How did CN(C)/N=C/c1ccc(/C=N/NC(N)=S)o1 do in these assays?
DAX1 inh-1: inactive; AHR activator: inactive; hcDAF12 agonist: inactive; hgDAF-12 ag: inactive; DAX1 inh-2: inactive; ssDAF-12 act: inactive

How did NC(=S)N/N=C\c1ccc(-c2cccc(Cl)c2Cl)o1 do in these assays?
DAX1 inh-1: inactive; AHR activator: 107; hcDAF12 agonist: inactive; hgDAF-12 ag: inactive; DAX1 inh-2: inactive; ssDAF-12 act: inactive; AHR act cf: 110; PXR counter: 26

How did Cc1cc(NC(=O)c2oc3ccccc3c2C)ccc1-n1cnnn1 do in these assays?
DAX1 inh-1: inactive; AHR activator: 99; hcDAF12 agonist: inactive; hgDAF-12 ag: inactive; DAX1 inh-2: inactive; ssDAF-12 act: inactive; AHR act cf: 100; PXR counter: 14

How did Cc1ccc(N(C(=O)c2csnn2)C(C(=O)NC(C)(C)C)c2ccncc2)cc1 (stereo unspecified) do in these assays?
DAX1 inh-1: inactive; AHR activator: inactive; hcDAF12 agonist: inactive; hgDAF-12 ag: inactive; DAX1 inh-2: inactive; ssDAF-12 act: inactive

Results for Nc1c(Cl)cc(-c2csc(N3CCCC3c3nc4cc(Cl)c(N5CCCCC5)cc4n3CCCO)n2)cc1Cl (stereo unspecified) ?
DAX1 inh-1: inactive; AHR activator: 86; hcDAF12 agonist: inactive; hgDAF-12 ag: inactive; DAX1 inh-2: inactive; ssDAF-12 act: inactive; AHR act cf: 86; PXR counter: 197

What do the screens show for `O=C1CC(C(=O)N2CCCc3ccccc32)CN1c1ccc(Cl)cc1` (stereo unspecified)?
DAX1 inh-1: inactive; AHR activator: inactive; hcDAF12 agonist: inactive; hgDAF-12 ag: inactive; DAX1 inh-2: inactive; ssDAF-12 act: inactive

How did COc1ccccc1CNC(=O)CSc1ccc(C(=O)Nc2ccccc2OC)cc1[N+](=O)[O-] do in these assays?
DAX1 inh-1: inactive; AHR activator: 89.7; hcDAF12 agonist: inactive; hgDAF-12 ag: inactive; DAX1 inh-2: inactive; ssDAF-12 act: inactive; AHR act cf: 85.2; PXR counter: 104.9

What do the screens show for `COc1ccc(NC(=O)C2CCC(C(C)(C)C)CC2)cc1S(=O)(=O)N1CCOCC1` (stereo unspecified)?
DAX1 inh-1: inactive; AHR activator: inactive; hcDAF12 agonist: inactive; hgDAF-12 ag: inactive; DAX1 inh-2: inactive; ssDAF-12 act: inactive

How did Cc1ccc(/C=N/Nc2ccnc3cc(Cl)ccc23)c(C)c1 do in these assays?
DAX1 inh-1: inactive; AHR activator: 87; hcDAF12 agonist: inactive; hgDAF-12 ag: inactive; DAX1 inh-2: inactive; ssDAF-12 act: inactive; AHR act cf: inactive; PXR counter: 16

What do the screens show for `Cc1cnc(CNC(=O)c2csc(COCCO)n2)cn1`?
DAX1 inh-1: inactive; hcDAF12 agonist: inactive; hgDAF-12 ag: inactive; ssDAF-12 act: inactive

What do the screens show for `COCC(C)NC(=O)C(C)N1c2cccc3cccc(c23)S1(=O)=O` (stereo unspecified)?
DAX1 inh-1: inactive; AHR activator: inactive; hcDAF12 agonist: inactive; hgDAF-12 ag: inactive; DAX1 inh-2: inactive; ssDAF-12 act: inactive

What do the screens show for `Cc1ccc(NC2=CC(=O)C(=O)c3ccccc32)cc1`?
DAX1 inh-1: inactive; AHR activator: inactive; hcDAF12 agonist: inactive; hgDAF-12 ag: inactive; DAX1 inh-2: inactive; ssDAF-12 act: inactive

What do the screens show for `Oc1c(C=Nc2ccccc2)sc2ccccc12`?
DAX1 inh-1: inactive; AHR activator: inactive; hcDAF12 agonist: inactive; hgDAF-12 ag: inactive; DAX1 inh-2: inactive; ssDAF-12 act: inactive

How did O=C(Nc1ccc(Br)cc1)C1OCCc2ccccc21 (stereo unspecified) do in these assays?
DAX1 inh-1: inactive; AHR activator: 103; hcDAF12 agonist: inactive; hgDAF-12 ag: inactive; DAX1 inh-2: inactive; ssDAF-12 act: inactive; AHR act cf: 107; PXR counter: 116

Results for CCOC(=O)C1C(c2cccnc2)NC(=O)NC1(O)C(F)(F)F (stereo unspecified) ?
DAX1 inh-1: inactive; AHR activator: inactive; hcDAF12 agonist: inactive; hgDAF-12 ag: inactive; DAX1 inh-2: inactive; ssDAF-12 act: inactive

What do the screens show for `OCC(O)/C=N/Nc1nc2ccccc2s1` (stereo unspecified)?
DAX1 inh-1: inactive; AHR activator: inactive; hcDAF12 agonist: inactive; hgDAF-12 ag: inactive; DAX1 inh-2: inactive; ssDAF-12 act: inactive

How did C/C(=C\C(=S)Nc1ccccc1)Nc1cccc2ccccc12 do in these assays?
DAX1 inh-1: inactive; AHR activator: 93.6; hcDAF12 agonist: inactive; hgDAF-12 ag: inactive; DAX1 inh-2: inactive; ssDAF-12 act: inactive; AHR act cf: inactive; PXR counter: 17.5

How did O=C(NC1=C(Nc2ccc(F)cc2)C(=O)c2ccccc2C1=O)c1ccc(Cl)cc1 do in these assays?
DAX1 inh-1: inactive; AHR activator: 88; hcDAF12 agonist: inactive; hgDAF-12 ag: inactive; DAX1 inh-2: inactive; ssDAF-12 act: inactive; AHR act cf: 90; PXR counter: 72
